Experimental data: PubChem BioAssay (NCATS)
Inconclusive results are not listed. Activity calls are given as the source filed them. Calls follow the shape of the dose curve; as a rule, active = well fitted curve in the direction sought with a large enough effect; inconclusive = small, poorly fitted or top-dose-only effect, or another doubt; inactive = no such curve, though single readings can be large; an effect the other way counts as inactive or inconclusive.

Columns and labels:
[1] = qHTS of pediatric cancer cell lines to identify multiple opportunities for drug repurposing: Primary screen for TC32 cells (AID 1347089); also: nearly all actives have a fitted effect of over 60% in size; as to activity change, negative = cytotoxic: % is scaled to controls: 0 for no effect and ±100 for the full control effect
Outline: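 Luminescent ATP read-out (CellTiter-Glo) of metabolically active TC32 cells after 48 h exposure. Concentration-response curves came from 11-point (MIPE, 0.78 nM–46 µM) or 8-point (NPC, 0.59 nM–46 µM) primary titrations; follow-up used 11 points.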

[2] = qHTS of pediatric cancer cell lines to identify multiple opportunities for drug repurposing: Primary screen for DAOY cells (AID 1347090); also: nearly all actives have a fitted effect of over 55% in size;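 as to activity change, negative = cytotoxic: series mostly up to about 46 µM; plate controls were DMSO for no effect and bortezomib for full effect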
Outline: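 Cell viability, CellTiter-Glo luminescence; 500-1,000 cells/well, 8- or 11-point titration, 48 h compound exposure at 37 degrees C, 5% CO2. Controls: DMSO neutral, bortezomib 2.3 µM final as positive.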

[3] = qHTS of pediatric cancer cell lines to identify multiple opportunities for drug repurposing: Primary screen for A673 cells (AID 1347092); also: nearly all actives have a fitted effect of over 45% in size; as to activity change, negative = cytotoxic: % is scaled to controls: 0 for no effect and ±100 for the full control effect
Outline: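 Cell viability of A673 measured by CellTiter-Glo ATP luminescence after 48 hours compound exposure. Dilution series spanned 0.78 nM to 46 µM (MIPE, 11-point) or 0.59 nM to 46 µM (NPC, 8-point); bortezomib 2.3 uM positive control.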

[4] = qHTS of pediatric cancer cell lines to identify multiple opportunities for drug repurposing: Primary screen for SK-N-MC cells (AID 1347093);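 as to activity change, negative = cytotoxic: series mostly up to about 46 µM; plate controls were DMSO neutral control for no effect and bortezomib for full effect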
Outline: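 Metabolically active cells were quantified by ATP-dependent luminescence (CellTiter-Glo, 15 min at room temperature) following 48 h treatment. Cells had been plated at 500-1,000 per well and settled for 5 h beforehand.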

[5] = qHTS of pediatric cancer cell lines to identify multiple opportunities for drug repurposing: Primary screen for BT-37 cells (AID 1347094);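 as to activity change, negative = cytotoxic: series mostly up to about 57 µM; plate controls were DMSO for no effect and bortezomib for full effect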
Outline: (§1)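 Phenotypic viability qHTS, 48 h compound exposure, CellTiter-Glo luminescence read-out; multi-concentration dosing so that potency and efficacy derive directly from the primary screen's curves.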

[6] = qHTS of pediatric cancer cell lines to identify multiple opportunities for drug repurposing: Primary screen for NB-EBc1 cells (AID 1347095);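 as to activity change, negative = cytotoxic: plate controls were DMSO neutral control for no effect and bortezomib for full effect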
Outline: as §1

[7] = qHTS of pediatric cancer cell lines to identify multiple opportunities for drug repurposing: Primary screen for U-2 OS cells (AID 1347096); also: nearly all actives have a fitted effect of over 50% in size;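 as to activity change, negative = cytotoxic: plate controls were DMSO wells for no effect and bortezomib positive control wells for full effect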
Outline: (§2)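 Cells (500-1,000/well) rested 5 h, then received compounds for 48 h; metabolically active cells were measured by CellTiter-Glo luminescence. Final concentrations spanned up to 46 µM (MIPE, 11-point) or 0.59 nM-46 µM (NPC, 8-point) in primary screens, 11-point in follow-ups.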

[8] = qHTS of pediatric cancer cell lines to identify multiple opportunities for drug repurposing: Primary screen for Saos-2 cells (AID 1347097); also: nearly all actives have a fitted effect of over 40% in size; as to activity change, negative = cytotoxic: % is scaled to controls: 0 for no effect and ±100 for the full control effect
Outline: as §1

[9] = qHTS of pediatric cancer cell lines to identify multiple opportunities for drug repurposing: Primary screen for SK-N-SH cells (AID 1347098); also: nearly all actives have a fitted effect of over 65% in size; as to activity change, negative = cytotoxic: % is scaled to controls: 0 for no effect and ±100 for the full control effect
Outline: as §2

[10] = qHTS of pediatric cancer cell lines to identify multiple opportunities for drug repurposing: Primary screen for NB1643 cells (AID 1347099); also: nearly all actives have a fitted effect of over 50% in size;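 as to activity change, negative = cytotoxic: plate controls were DMSO neutral control for no effect and bortezomib positive control for full effect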
Outline: as §1

[11] = qHTS of pediatric cancer cell lines to identify multiple opportunities for drug repurposing: Primary screen for LAN-5 cells (AID 1347100);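 as to activity change, negative = cytotoxic: plate controls were DMSO neutral control for no effect and bortezomib positive control for full effect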
Outline: as §2

[12] = qHTS of pediatric cancer cell lines to identify multiple opportunities for drug repurposing: Primary screen for BT-12 cells (AID 1347101); also: nearly all actives have a fitted effect of over 25% in size;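 as to activity change, negative = cytotoxic: plate controls were DMSO for no effect and bortezomib positive control for full effect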
Outline: as §2

[13] = qHTS of pediatric cancer cell lines to identify multiple opportunities for drug repurposing: Primary screen for Rh18 cells (AID 1347102); also: nearly all actives have a fitted effect of over 65% in size
Outline: as §2

[14] = qHTS of pediatric cancer cell lines to identify multiple opportunities for drug repurposing: Primary screen for RD cells (AID 1347104); also: nearly all actives have a fitted effect of over 55% in size;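 as to activity change, negative = cytotoxic: plate controls were DMSO for no effect and bortezomib for full effect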
Outline: as §1

[15] = qHTS of pediatric cancer cell lines to identify multiple opportunities for drug repurposing: Primary screen for OHS-50 cells (AID 1347103); also: nearly all actives have a fitted effect of over 40% in size;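 as to activity change, negative = cytotoxic: plate controls were DMSO neutral control for no effect and bortezomib positive control for full effect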
Outline: as §2
Potency is read from the fitted curve at half-maximal effect.

CCOC(=O)COc1ccc2c(C)c(CCN(CC)CC)c(=O)oc2c1Cl
inactive: Potency [1] | Potency [2] | Potency [3] | Potency [4] | Potency [5] | Potency [6] | Potency [7] | Potency [8] | Potency [9] | Potency [10] | Potency [11] | Potency [12] | Potency [13] | Potency [14]

COc1cccc2c1C(=O)c1c(O)c3c(c(O)c1C2=O)C[C@@](O)(C(C)=O)C[C@@H]3O[C@H]1C[C@H](N)[C@H](O)[C@H](C)O1
active: Potency [1] 0.236 µM | Potency [2] 1.06 µM | Potency [3] 0.266 µM | Potency [5] 0.11 µM | Potency [6] 0.0531 µM | Potency [8] 0.266 µM | Potency [9] 0.386 µM | Potency [10] 0.133 µM | Potency [12] 0.55 µM | Potency [13] 0.473 µM | Potency [15] 0.347 µM | Potency [14] 1.19 µM

COCc1c(C(C)C)nc(C(C)C)c(/C=C/[C@@H](O)C[C@@H](O)CC(=O)O)c1-c1ccc(F)cc1
active: Potency [1] 1.49 µM | Potency [2] 0.266 µM | Potency [3] 0.668 µM | Potency [4] 1.19 µM | Potency [5] 2.19 µM | Potency [6] 1.68 µM | Potency [7] 0.841 µM | Potency [8] 0.106 µM | Potency [9] 0.433 µM | Potency [10] 1.5 µM | Potency [11] 3.76 µM | Potency [13] 0.473 µM | Potency [15] 0.309 µM | Potency [14] 1.68 µM

CCCCCCCCCCCCCCCCCC(=O)OCC(O)CO (centres undefined)
inactive: Potency [1] | Potency [2] | Potency [3] | Potency [4] | Potency [5] | Potency [6] | Potency [7] | Potency [8] | Potency [9] | Potency [10] | Potency [11] | Potency [12] | Potency [13] | Potency [15] | Potency [14]

CCCCS(=O)(=O)N[C@@H](Cc1ccc(OCCCCC2CCNCC2)cc1)C(=O)O
inactive: Potency [1] | Potency [2] | Potency [3] | Potency [4] | Potency [5] | Potency [7] | Potency [8] | Potency [10] | Potency [11] | Potency [12] | Potency [15] | Potency [14]

CN=C(NC#N)Nc1ccc(C2=NNC(=O)CC2C)cc1 (centres undefined)
inactive: Potency [1] | Potency [2] | Potency [3] | Potency [4] | Potency [5] | Potency [6] | Potency [7] | Potency [8] | Potency [10] | Potency [11] | Potency [12] | Potency [13] | Potency [15] | Potency [14]

CC(=O)Nc1c(I)cc(I)c(C(=O)O)c1I
inactive: Potency [1] | Potency [2] | Potency [3] | Potency [4] | Potency [5] | Potency [6] | Potency [7] | Potency [8] | Potency [9] | Potency [10] | Potency [11] | Potency [12] | Potency [13] | Potency [15] | Potency [14]

CC(=O)OCC(=O)[C@@]1(O)CC[C@H]2[C@@H]3CCC4=CC(=O)C=C[C@]4(C)[C@H]3[C@@H](O)C[C@@]21C
inactive: Potency [1] | Potency [2] | Potency [3] | Potency [4] | Potency [5] | Potency [6] | Potency [7] | Potency [8] | Potency [10] | Potency [11] | Potency [12] | Potency [13] | Potency [14]

COc1cccc2c1C(=O)c1c(O)c3c(c(O)c1C2=O)C[C@@](O)(C(=O)CO)C[C@@H]3O[C@H]1C[C@H](N)[C@H](O)[C@H](C)O1
active: Potency [1] 0.745 µM | Potency [2] 4.22 µM | Potency [3] 1.06 µM | Potency [5] 0.347 µM | Potency [6] 0.133 µM | Potency [7] 13.3 µM | Potency [8] 13.3 µM | Potency [9] 0.217 µM | Potency [10] 0.473 µM | Potency [12] 1.38 µM | Potency [13] 1.88 µM | Potency [15] 1.1 µM | Potency [14] 2.37 µM

C=C1C[C@H]2[C@@H]3C=C(C)C4=CC(=O)CC[C@]4(C)[C@H]3CC[C@]2(C)[C@@]1(OC(C)=O)C(C)=O
inactive: Potency [1] | Potency [2] | Potency [3] | Potency [5] | Potency [8] | Potency [9] | Potency [10] | Potency [13] | Potency [14]
active: Potency [15] 30.9 µM

CNC(=O)CN(CCN(CCN(CC(=O)[O-])CC(=O)NC)CC(=O)[O-])CC(=O)[O-].O.[Gd+3]
inactive: Potency [1] | Potency [2] | Potency [3] | Potency [4] | Potency [5] | Potency [6] | Potency [7] | Potency [8] | Potency [9] | Potency [10] | Potency [11] | Potency [12] | Potency [13] | Potency [15] | Potency [14]

NC[C@H]1O[C@H](O[C@H]2[C@H](O[C@@H]3O[C@H](CO)[C@@H](O)[C@H]3O)C(O)[C@H](N)C[C@@H]2N)[C@H](N)[C@@H](O)[C@@H]1O (some centres undefined)
inactive: activity change, negative = cytotoxic [1] 6.72% [at 9.17 µM] | activity change, negative = cytotoxic [2] 6.37% [at 9.22 µM] | activity change, negative = cytotoxic [3] -0.207% [at 9.22 µM] | activity change, negative = cytotoxic [4] -3.87% [at 9.22 µM] | activity change, negative = cytotoxic [5] 10.7% [at 11.5 µM] | activity change, negative = cytotoxic [6] 28.9% [at 9.22 µM] | activity change, negative = cytotoxic [7] 11.5% [at 9.22 µM] | activity change, negative = cytotoxic [8] -4.84% [at 9.22 µM] | activity change, negative = cytotoxic [10] 0% [at 9.22 µM] | activity change, negative = cytotoxic [11] 25.3% [at 9.22 µM] | activity change, negative = cytotoxic [12] 7.42% [at 11.5 µM] | activity change, negative = cytotoxic [13] 31.2% [at 9.22 µM] | activity change, negative = cytotoxic [15] 7.33% [at 11.5 µM] | activity change, negative = cytotoxic [14] 14% [at 9.22 µM]

C[C@]12C=CC(=O)C=C1[C@@H](F)C[C@@H]1[C@@H]2[C@@H](O)C[C@@]2(C)[C@H]1CC[C@]2(O)C(=O)CO
inactive: Potency [1] | Potency [2] | Potency [3] | Potency [4] | Potency [5] | Potency [6] | Potency [7] | Potency [8] | Potency [9] | Potency [10] | Potency [11] | Potency [12] | Potency [15] | Potency [14]

CC(C)(C)NC(=O)[C@@H]1CN(Cc2cccnc2)CCN1C[C@@H](O)C[C@@H](Cc1ccccc1)C(=O)N[C@H]1c2ccccc2C[C@H]1O
inactive: Potency [1] | Potency [2] | Potency [3] | Potency [5] | Potency [6] | Potency [7] | Potency [8] | Potency [9] | Potency [10] | Potency [11] | Potency [12] | Potency [13] | Potency [15] | Potency [14]
